# Bioassay records: PubChem, National Center for Advancing Translational Sciences (NCATS)
# NS1 inh: qHTS Assay for Inhibitors of Influenza NS1 Protein Function; Potency, µM (top dose mostly 46.1 µM), for the others: top-dose activity, positive = more growth; 270,000 compounds, 0.4% hits; calls by dose curve; also: potency is read from the fitted curve at half-maximal effect; actives are rising curves; nearly all actives have a fitted effect of over 50% in size
#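 Compounds were scored for reversing the slow growth caused by influenza A NS1 in S. cerevisiae, measured by optical density at 600 nm. Assay medium contained 2% galactose at pH 6.0; NS1-free yeast of the same strain were the positive control.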
# Pf growth 48h: Primary qHTS for delayed death inhibitors of the malarial parasite plastid, 48 hour incubation | P. falciparum luciferase growth in erythrocytes, 48 h | 310,000 compounds, 5.9% hits | AID 504832, 2011 | Potency, µM (doses to about 28.7 µM), for inactives: at the top dose activity change, negative = inhibition, hits mostly inhibitors; also: potency is read from the fitted curve at half-maximal effect; % is scaled to controls: 0 for no effect and ±100 for the full control effect
#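 Read-out is firefly luciferase luminescence from an integrated reporter in P. falciparum, so falling signal marks reduced parasite growth. Infected erythrocytes were at 2% hematocrit and 0.1% parasitemia (final) in Albumax-supplemented RPMI 1640.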
# Shiga toxin inh: A qHTS for Small Molecule Inhibitors of Shiga Toxin; Vero cells, Shiga toxin protein synthesis inhibition reporter; inhibition, % at 38.7 µM; 290,000 compounds, 9.2% hits; in the data active = inhibition mostly above about 28%, no sharp cut-off; inactive = mostly below about 43%; also: 0% is about no effect
# CHX counter: Cycloheximide Counterscreen for Small Molecule Inhibitors of Shiga Toxin; AID 2314, 2010; max response, %; 300,000 compounds, 12% hits; cell reporter, cycloheximide protein synthesis inhibition counterscreen; in the data active = max response mostly above about 13%, no sharp cut-off; inactive = mostly below about 14%; also: read at 38.3 µM for the half of the compounds with a filed dose; 0% is about no effect
# Pf growth 96h: Primary qHTS for delayed death inhibitors of the malarial parasite plastid, 96 hour incubation. P. falciparum luciferase reporter growth, 96 h. Potency, µM (titrated, usually from 28.7 µM), for the others: at the highest dose activity change, negative = inhibition, actives largely listed as inhibitors. 320,000 compounds, 6.9% hits; also: potency is read from the fitted curve at half-maximal effect; % is scaled to controls: 0 for no effect and ±100 for the full control effect
#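 P. falciparum expressing integrated firefly luciferase, in erythrocytes at 2% hematocrit, 0.05% parasitemia, incubated with compounds 96 h at 37 C, 5% CO2. Growth inhibition read as loss of luminescence; two-generation exposure targets delayed-death apicoplast inhibitors.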
# SARS PLP yeast: qHTS of Yeast-based Assay for SARS-CoV PLP; S. cerevisiae expressing SARS-CoV PLpro, growth rescue; Potency, µM (titrated, usually from 32.9 µM), for inactives: at the highest dose activity, positive = growth rescue, most hits filed as activators; 330,000 compounds, 0.19% hits; AID 485353, 2010; calls by dose curve; also: potency is read from the fitted curve at half-maximal effect; 0% is about no effect; nearly all actives have a fitted effect of over 55% in size
# The depositor's hits bear a star; ? = inconclusive; / = no result shown; [ ] = remark or other dose. In the library only some 21% were active in any assay of this set; here they are far more common. Unless noted, calls follow the shape of the dose curve; as a rule, active = well fitted inhibition curve with a large enough effect; inconclusive = small, poorly fitted or top-dose-only effect, or another doubt; inactive = no such curve, though single readings can be large or run the other way.
SMILES,NS1 inh,Pf growth 48h,Shiga toxin inh,CHX counter,Pf growth 96h,SARS PLP yeast
OCCC#Cc1ccc(CN2CCN(CCc3ccccc3)C(CCO)C2)cc1 (centres undefined),17.8%,?,/,-1.0,8.28µM*,-2.1%
O=C(c1ccc(Br)cc1)N1CCCC(c2nc(-c3cccs3)no2)C1 (centres undefined),0.5%,10.0%,37.7,-1.3,?,-2.3%
Oc1ccc(/C=C/c2cnccn2)cc1,-4.0%,87.6%,93.6*,34.3*,2.1%,1.6%
O=c1n(Cc2ccccc2Cl)nc2n1-c1ccccc1SC2,-2.1%,44.6%,40.1*,48.2*,49.9%,-1.5%
CC(=O)OCON[N+]([O-])=NC(C)C,/,/,-6.1,12.1,/,/
O=C(Nc1ccc2c(c1)OCO2)N1CCN(c2cccc(C(F)(F)F)c2)CC1,-30.6%,2.1%,26.7*,11.6*,/,-4.2%
COc1ccc(C(=O)N2CCN(Cc3ccc(OC)c(OC)c3)CC2)cc1,-9.7%,-1.3%,-8.5,-3.0,4.4%,1.2%
CCOC(=O)C1CCCN(C(=O)c2cc3c(C)nc4ccccc4c3o2)C1 (centres undefined),-38.5%,?,-4.0,-2.1,?,-0.8%
COc1ccc(N(C(=O)c2cnccn2)C(C(=O)NC2CCCCC2)c2ccc(O)cc2)cc1 (centres undefined),-4.3%,-28.1%,0.5,1.5,?,0.0%
COc1ccc(N(Cc2cc3cc(OC)ccc3[nH]c2=O)S(=O)(=O)c2ccc(NC(C)=O)cc2)cc1,-1.0%,2.33µM*,-16.0,-3.8,9.28µM*,-10.4%
Cc1ccc(COC(=O)c2cc(S(=O)(=O)N3CCCCC3)ccc2N2CCOCC2)cc1,/,9.28µM*,/,/,?,-1.6%
CCCn1c(N)c(C(=O)CSc2ncnc3sccc23)c(=O)n(C)c1=O,/,?,/,/,?,3.9%
O=C(CS(=O)(=O)c1ccccc1)Nc1nnc(-c2cccs2)o1,/,-0.7%,/,/,-0.1%,13.7%
O=C(Nc1nc2ccc([N+](=O)[O-])cc2s1)C1CCCO1 (centres undefined),-2.2%,125.7%,112.4*,36.8*,-0.5%,-0.9%
c1ccc(NC2=NCCN2CCCC2CCCC2)cc1,/,?,/,/,?,0.8%
O=C1CN(C(=O)COC(=O)c2ccc(Cl)c(S(=O)(=O)N3CCCCC3)c2)c2ccccc2N1,/,/,/,/,/,-1.5%
Cc1ccc(N2CCN(C(=S)Nc3ccccc3C)CC2)cc1,?,11.4%,/,-3.5,-4.2%,0.1%
COc1ccc(C(=O)Nc2ccc(C(=O)OCC(=O)c3cccc4ccccc34)cc2)cc1,-5.7%,?,-4.1,4.3,13.1µM*,11.8%
CCOC(=O)c1ccc(COC(=O)c2nonc2N)cc1,-5.3%,0.0%,3.3,21.6*,?,2.6%
CCN(CC)CC(=O)Nc1sc(C)cc1C(=O)c1ccc(C)cc1,-2.7%,?,-8.9,-2.9,-23.7%,20.7%
CC(C)(C)c1ccc(/C=C/C(=O)c2ccc(NC3=NCCCS3)cc2)cc1,11.5%,16.5µM*,78.3*,30.9*,?,-131.7%
O=C(COc1ccc(Cl)cc1)Nc1ccc(Cl)cn1,1.1%,93.1%,34.2,26.0*,/,-7.5%
O=C(NNC(=S)Nc1ccccc1)C1CC1,-16.6%,-6.5%,31.8,9.0,55.4%,-0.3%
CO/N=C/CC(=O)c1cnc(-c2ccccc2)s1,/,2.8%,40.0,18.8*,31.4%,-4.0%
NC(=O)c1ccsc1NC(=O)CCS(=O)(=O)c1ccc(Cl)cc1,/,-17.5%,/,/,?,0.8%
SMILES,NS1 inh,Pf growth 48h,Shiga toxin inh,CHX counter,Pf growth 96h,SARS PLP yeast
CC(=O)Nc1ccc(S(=O)(=O)Oc2cccc(N3C(=O)C4CC=CCC4C3=O)c2)cc1 (centres undefined),-2.6%,/,18.5,-2.6,2.33µM*,12.4%[6.58 µM]
COC(=O)c1ccc(C)c(NC(=O)c2ccc(CN3CCc4ccccc4C3)cc2)c1,0.6%,-7.2%,-7.6,0.3,9.28µM*,-1.2%
N#Cc1c(/N=C/c2ccc(O)cc2O)sc2c1C1CCN2CC1,-11.1%,-18.5%,17.4,9.9*,7.4%,6.1%
Cc1ccnc(NC(=O)c2ccc([N+](=O)[O-])s2)c1,-1.6%,?,85.1*,59.9*,7.38µM*,-2.2%
Cc1cc(C)c(NC(=O)C2CCCN(S(=O)(=O)c3c(C)noc3/C=C/N(C)C)C2)c(C)c1 (centres undefined),13.7%,?,1.5,-1.2,13.1µM*,-3.8%
COC(=O)c1sc2ccccc2c1NC(=O)c1ccc(S(=O)(=O)N2CCCCC2C)cc1 (centres undefined),11.4%,14.7µM*,-15.8,-4.2,13.1µM*,23.2%
Cc1ccc2[nH]c(CSc3ccccc3)cc(=O)c2c1,-4.4%,?,23.9,19.7,13.1µM*,-1.2%
CC(C)[C@H](NC(=O)c1ccccc1)C(=O)OCC(=O)Nc1sccc1C(N)=O,/,/,/,/,/,2.3%
COc1ccc(CNC(=O)CCS(=O)(=O)c2ccc3c(c2)NC(=O)CS3)cc1,11.4%,18.4%,-3.8,-3.5,14.7µM*,2.3%
Cc1nnc(NC(=O)NCN2C(=O)C3C4C=CC(C4)C3C2=O)s1 (centres undefined),1.9%,?,0.9,-2.9,3.7µM*,4.7%
COc1ccc2oc(=O)c(-c3nc4ccccc4o3)cc2c1,-7.3%,35.4%,66.4*,25.0*,52.0%,-17.4%
O=C(NC1CCCCC1)C(c1ccccc1)N(Cc1cccnc1)C(=O)c1csnn1 (centres undefined),3.0%,?,-2.4,-5.4,-4.1%,1.3%
Cc1cccc(NC(=O)CSc2nsc(SCC(=O)Nc3cccc(C)c3)c2C#N)c1,21.4%,103.7%,12.5,11.7*,26.8%,12.9%
Nc1ccnc(Oc2ccc(F)cc2)c1,15.0%,33.0%,30.0,12.2,40.0%,18.5%
COc1ccc(Cl)cc1NC(=O)C1CCN(S(C)(=O)=O)CC1,7.7%,-10.6%,/,-1.0,0.0%,7.6%
CC(C)(C)NC(=O)CN(C(=O)C(=O)Nc1ccc2c(c1)OCCO2)C(C)(C)C,0.9%,-13.3%,-13.1,-3.5,56.9%,-0.3%
N=c1c(C(=O)NCc2ccc(F)cc2)cc2c(=O)n3ccccc3nc2n1Cc1cccnc1,8.8%,/,-5.4,-4.6,5.86µM*,-4.6%
C=CCC1(CC=C)CCCN1C(=O)CC1C(=O)NCCN1Cc1cc(OC)cc(OC)c1 (centres undefined),-2.2%,14.7µM*,-10.1,1.4,?,-1.2%
